From PubChem BioAssay
A selection: hits, their analogues and other compounds. The true share with any hit is near 1.6%.
KCNQ2 block: KCNQ2 (rat) channel inhibition. B-score at 10 µM. hit rate 1.1% among 310,000. O88943. CHO-K1 KCNQ2, FluxOR thallium flux, 20 min; active compounds read low;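 active = fluorescence ratio B-score at most minus 3 library SDs, with starting brightness B-score within 2 library SDs, cut at about -5.5 in these data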
KCNQ2 enhance: enhances the rat KCNQ2 potassium channel; O88943; CHO-K1 KCNQ2, FluxOR thallium flux fluorescence; active compounds read high; B-score at 10 µM; hit rate 0.54% among 310,000;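 active = fluorescence ratio B-score at least 3 SD of library B-scores, with initial fluorescence B-score within 3 of them, cut at about 5.3 in these data; same plate scores as AID 2156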;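 also: B-score of peak minus minimum over baseline fluorescence ratio after K+ and Tl+ stimulus; positive B-score means potentiation of KCNQ2 with more thallium influx and brighter signal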
KCNQ2 inh conf: confirmation of rat KCNQ2 potassium channel inhibitors; shares compounds with KCNQ2 block; AID 493025; hit rate 57% among 1,000; activity change, negative = inhibition, % at 10 µM; KCNQ2-expressing cells, thallium flux, inhibition; active compounds read low;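 also: 0% = vehicle wells and values are ratio percent relative to vehicle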
KCNQ1 spec: human KCNQ1 activity in KCNQ2 inhibitor specificity screen. hit rate 15% among 1,000. AID 493026. activity change, negative = inhibition, % at 10 µM. shares compounds with KCNQ2 block. KCNQ1-expressing cells, FluxOR thallium flux fluorescence; active compounds read low;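 active = activity change at least 3 SD of negative controls below their mean in both duplicate wells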;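 also: CHO cells stably transfected with KCNQ1 and depolarized by potassium stimulus; peak minus minimum fluorescence over baseline after thallium addition; 0% = vehicle negative control and -100% = blank without thallium stimulus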
Target sequence (P51787 whole entry, looked up): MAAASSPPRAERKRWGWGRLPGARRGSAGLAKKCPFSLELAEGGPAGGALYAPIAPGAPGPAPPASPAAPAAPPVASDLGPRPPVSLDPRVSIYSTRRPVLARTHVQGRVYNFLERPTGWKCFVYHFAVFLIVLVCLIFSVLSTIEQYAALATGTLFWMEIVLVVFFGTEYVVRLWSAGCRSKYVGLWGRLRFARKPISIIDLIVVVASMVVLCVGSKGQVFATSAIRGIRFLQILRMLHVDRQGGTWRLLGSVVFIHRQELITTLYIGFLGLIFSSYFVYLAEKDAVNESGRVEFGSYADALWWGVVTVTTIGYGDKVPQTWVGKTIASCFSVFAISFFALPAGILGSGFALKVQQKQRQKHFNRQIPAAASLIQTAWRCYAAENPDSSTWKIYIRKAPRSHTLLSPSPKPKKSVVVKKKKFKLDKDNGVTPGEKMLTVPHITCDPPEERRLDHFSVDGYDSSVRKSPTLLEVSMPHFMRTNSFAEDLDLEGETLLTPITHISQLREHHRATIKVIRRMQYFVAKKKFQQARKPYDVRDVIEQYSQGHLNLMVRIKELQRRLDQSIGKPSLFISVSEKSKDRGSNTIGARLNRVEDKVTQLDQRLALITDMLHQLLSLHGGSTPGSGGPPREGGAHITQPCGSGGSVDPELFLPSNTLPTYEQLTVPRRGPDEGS
CHO Tl ctr: counter-screen for KCNQ2 inhibitors: effect in parental CHO cells; activity change, % at 10 µM; shares compounds with KCNQ2 block; AID 493029; thallium flux counter-screen; active compounds read low; hit rate 14% among 1,000;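 also: 0% = vehicle negative controls with stimulus buffer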
KCNQ2 inh confirm: rat KCNQ2 inhibition confirmed by electrophysiology; shares compounds with KCNQ2 block; KCNQ2-expressing cells, automated patch clamp current; calls only at 10 µM; hit rate 49% among 550; AID 588531
The depositor's hits bear a star; i = inactive; . = no result given; + = active, no number. Unless noted, no rule for the calls is given here.

SMILES	KCNQ2 block	KCNQ2 enhance	KCNQ2 inh conf	KCNQ1 spec	CHO Tl ctr	others
O=C(CCCCC(=O)NNC(=O)COc1ccccc1)NNC(=O)COc1ccccc1	i	0.42	.	.	.
CCOc1ccc(C(=O)N2CCCC2)cc1	i	0.53	.	.	.
O=C(/C=C/c1ccccc1)c1cc(Br)ccc(=O)c1O	i	0.7	.	.	.
CCCCCCn1c(C)nc2c(c1=O)c1nc3ccccc3nc1n2/N=C/c1ccco1	i	.	.	.	.
Cc1cccc2nc(COc3ccc(Cl)c4cccnc34)cn12	-9.1*	-9.1	-29%*	i	i	KCNQ2 inh confirm=+
C/C(=C/C=N/Nc1nc(N2CCCCC2)nc(N2CCCCC2)n1)c1ccccc1	-7.2*	-7.2	-29%*	i	i	KCNQ2 inh confirm=i
CCOC(=O)c1c(NC(=O)CCc2ccc(CC)o2)sc(C)c1C	-8.2*	-8.2	i	i	i
COc1ccc(N2C3=C(CC4=C2CCCC4=O)C(=O)CCC3)cc1	i	.	.	.	.
O=C(C1CCCN(S(=O)(=O)c2ccc(F)cc2)C1)N1CCCCCC1 (stereo unspecified)	i	.	.	.	.
COc1ccc([C@H]2[C@H](C(=O)OC(C)(C)C)N3N=Cc4ccccc4C3C23C(=O)c2ccccc2C3=O)cc1OC (stereo partly specified)	i	.	.	.	.
CC1CCc2sc(C(=O)NN=C3CCC(c4ccccc4)CC3)cc2C1 (stereo unspecified)	i	0.75	.	.	.
CN1/C(=C\C(=O)c2cccnc2)C(C)(C)c2ccccc21	i	.	.	.	.
CCN(CC)CCNCc1cc(Br)ccc1OCC(=O)NCc1ccccc1	i	.	.	.	.
Cc1ccc(S(=O)(=O)c2c(C)cc(C)[nH]c2=O)c(C)c1	i	0.41	.	.	.
Cc1cc(C)c2c(NC(=O)CCl)nn(C)c2n1	i	0.1	.	.	.
Cc1cc(C)c(NC(=O)CN(c2ccccc2)S(=O)(=O)N(C)C)c(C)c1	-5.6*	-5.6	.	.	.
C[n+]1ccn(CC(=O)c2cc(C(C)(C)C)c(O)c(C(C)(C)C)c2)c1	i	3	.	.	.
O=C(c1ccccc1)C1CCN(C(=O)C2CCC(=O)N(Cc3ccccc3F)C2)CC1 (stereo unspecified)	i	.	.	.	.
Cc1ccc(C)c(NC(=O)CSc2nnc(CSc3nc(C)cc(C)n3)n2Cc2ccco2)c1	i	.	.	.	.
Cc1cc(C)c2c(N)c(C(=O)c3ccccc3)sc2n1	i	.	.	.	.
CCN(CC(=O)NCc1ccc(Cl)cc1)C(=O)CSc1cc(C)ccc1C	-8.2*	-8.2	-22%*	i	i	KCNQ2 inh confirm=+
CCOC(=O)CCNC(=O)c1ccc2nc(C3CCCCC3)oc2c1	i	2	.	.	.
CCOC(=O)CCc1c(C)nc2c(c(C)nn2-c2ccc(C)cc2)c1C	i	0.53	.	.	.
Cc1ccc(-c2cc(C(=O)N3CCCc4ccccc43)c3ccccc3n2)cc1	-6.9*	-6.9	i	i	i
Cc1ccccc1N(CC(=O)N1CCCCCC1)S(C)(=O)=O	i	.	.	.	.
SMILES	KCNQ2 block	KCNQ2 enhance	KCNQ2 inh conf	KCNQ1 spec	CHO Tl ctr	others
COc1ccc(-c2noc(-c3ccccc3-c3ccccc3)n2)cc1OC	-8.9*	-8.9	i	i	i
COc1ccccc1N1CCN(C(=O)c2oc3cc(C)cc(C)c3c2C)CC1	-8.2*	-8.2	i	i	i
COc1ccc(/C=C2\C(=O)NCC(=O)N2Cc2ccccc2)cc1	i	.	.	.	.
Cc1ccc(N2C(=O)N(CC(=O)Nc3ccccc3C)C(=O)C2C)cc1 (stereo unspecified)	i	.	.	.	.
CCN(CC)/C(=N\S(=O)(=O)c1ccc(F)cc1)c1ccccc1	i	.	.	.	.
COc1ccc2nc(/N=C\N(C)C)sc2c1	i	.	.	.	.
COc1cccc(N/C(C)=C/C(=O)c2ccc(Br)cc2)c1	-7.6*	-7.6	-41%*	-47%*	-33%*	KCNQ2 inh confirm=i
c1ccc(OCCCCN2CCCCC2)cc1	i	.	.	.	.
CC(C)Oc1ccc(C(=O)NC2CCCCC2)cc1	i	.	.	.	.
COc1ccccc1CNC(=O)c1ccccc1OCc1ccc(F)cc1	i	.	.	.	.
Cc1ccc(OCC(=O)NCCCNC(=O)c2ccco2)cc1	i	2.1	.	.	.
CCc1ccc(-c2csc(NC(=O)C3CCCO3)c2C(=O)OC(C)C)cc1 (stereo unspecified)	-8.3*	-8.3	-29%*	i	i
CC(C)N(C(=O)c1nn(C)c2c1CSc1ccccc1-2)C1CCCCC1	-8.7*	-8.7	-26%*	i	i	KCNQ2 inh confirm=i
COC(=O)Cc1c[nH]c2cccc(OCC(O)CN(Cc3ccc([N+](=O)[O-])cc3)C(C)(C)C)c12 (stereo unspecified)	-8.5*	-8.5	-20%*	i	i	KCNQ2 inh confirm=+
Cc1cccc(N2CCN(C(=O)C(Cc3ccccc3)n3cccc3)CC2)c1C (stereo unspecified)	-13*	-13	-43%*	-34%*	-31%*	KCNQ2 inh confirm=i
N/C(=N\OC(=O)c1cccc2ccccc12)c1ccncc1	i	.	.	.	.
Oc1ccccc1N=Nc1nc(-c2ccccc2)c(-c2ccccc2)[nH]1	-6.6*	-6.6	i	i	i
Cc1cccn2c(=O)c(C=NCCO)c(Nc3ccc(Cl)cc3)nc12	i	.	.	.	.
Cc1ccc(C(=O)NCC(c2ccco2)N2CCc3ccccc3C2)cc1 (stereo unspecified)	-6.7*	-6.7	i	i	i
CC(Sc1nc2ccccc2s1)C(=O)N(C)Cc1ccccc1 (stereo unspecified)	i	.	.	.	.
CCn1cnc2cc(NCc3nc4ccccc4n3Cc3ccccc3)ccc21	-8.5*	-8.5	-34%*	i	i	KCNQ2 inh confirm=+
COc1cccc(/C=N/NC(=O)c2c(-c3ccccc3)noc2C)c1O	i	.	.	.	.
CCn1c(=O)c2c(nc(SCC(=O)N3CCCC(C)C3)n2C)n(C)c1=O (stereo unspecified)	i	0.6	.	.	.
Cc1ccc(-c2nc(-c3nccc4ccccc34)oc2-c2ccccc2)cc1	-9.2*	-9.2	-28%*	i	i	KCNQ2 inh confirm=i
Cc1ccc(N=Cc2cc(Br)cc(Cl)c2O)cc1	i	12*	.	.	.
O=C(c1cccc(NS(=O)(=O)c2cccc(C(F)(F)F)c2)c1)N1CCOCC1	i	.	.	.	.
CC(OC(=O)CCOc1ccccc1)C(=O)NC1CC1 (stereo unspecified)	i	0.24	.	.	.
COc1cccc(Oc2ccc(C(F)(F)F)cc2NC(=O)c2cccc(F)c2)c1	-7.1*	-7.1	-26%*	i	i	KCNQ2 inh confirm=i
CCCCC1C2C(=O)N(c3ccc(C)cc3)C(=O)C2ON1c1ccccc1 (stereo unspecified)	i	.	.	.	.
COc1ccc(C(CNC(=O)c2oc3ccc(C)cc3c2C)N2CCCCC2)cc1 (stereo unspecified)	i	.	.	.	.
